Measured values reported in PubChem BioAssay AID1159580 (chemical genetic matrix, 2015).
In all, about 5,500 compounds went through this assay and about 2,000 (36%) were called active. Not shown: some 18% with an inconclusive outcome. Rule as the data show it: active = normalized growth mostly below about 0.91 (no sharp cut-off); inconclusive = no clear call, values can overlap the other calls; inactive = mostly above about 0.92. This is one part of the list.

Assay: chemical genetic growth profiling, strain panel (AID 1159580);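 also: tested at 20 µM; growth read once vehicle control cultures reached saturation at 30 °C; 1 = growth at the plate median or of vehicle wells; lower values mean less growth of the strain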
Conditions: growth OD
[1] = S. cerevisiae deletion strains, locus YAL013W, strain DEP1, stronger effect = lower value
[2] = S. cerevisiae deletion strains, locus YBR229C, strain ROT2, stronger effect = lower value
[3] = S. cerevisiae deletion strains, locus YCL061C, strain MRC1, stronger effect = lower value
[4] = S. cerevisiae deletion strains, locus YDL101C, strain DUN1, stronger effect = lower value
[5] = S. cerevisiae deletion strains, locus YDR150W, strain NUM1, stronger effect = lower value
[6] = S. cerevisiae deletion strains, locus YEL061C, strain CIN8, stronger effect = lower value
[7] = S. cerevisiae deletion strains, locus YGR078C, strain PAC10, stronger effect = lower value
[8] = S. cerevisiae deletion strains, locus YHR030C, strain SLT2, stronger effect = lower value
[9] = S. cerevisiae deletion strains, locus YHR087W, strain rtc3, stronger effect = lower value
[10] = S. cerevisiae deletion strains, locus YJR043C, strain POL32, stronger effect = lower value
[11] = S. cerevisiae deletion strains, locus YJR075W, strain HOC1, stronger effect = lower value
[12] = S. cerevisiae deletion strains, locus YLR039C, strain RIC1, stronger effect = lower value
[13] = S. cerevisiae deletion strains, locus YLR058C, strain SHM2 (second series), stronger effect = lower value
[14] = S. cerevisiae deletion strains, locus YLR085C, strain ARP6, stronger effect = lower value
[15] = S. cerevisiae deletion strains, locus YLR262C, strain YPT6, stronger effect = lower value
[16] = S. cerevisiae deletion strains, locus YML094W, strain GIM5, stronger effect = lower value
[17] = S. cerevisiae deletion strains, locus YMR219W, strain ESC1, stronger effect = lower value
[18] = S. cerevisiae deletion strains, locus YMR263W, strain SAP30, stronger effect = lower value
[19] = S. cerevisiae deletion strains, locus YMR307W, strain GAS1, stronger effect = lower value
[20] = S. cerevisiae deletion strains, locus YNL153C, strain GIM3, stronger effect = lower value
[21] = S. cerevisiae deletion strains, locus YNL298W, strain CLA4 (second series), stronger effect = lower value
[22] = S. cerevisiae deletion strains, locus YNL322C, strain KRE1, stronger effect = lower value
[23] = S. cerevisiae deletion strains, locus YNR030W, strain Alg12, stronger effect = lower value
[24] = S. cerevisiae deletion strains, locus YPL055C, strain LGE1, stronger effect = lower value
[25] = S. cerevisiae deletion strains, locus YPL241C, strain CIN2, stronger effect = lower value
[26] = S. cerevisiae deletion strains, locus YPR135W, strain CTF4, stronger effect = lower value
[27] = S. cerevisiae strains, strain wild type, stronger effect = lower value

Measured: normalized growth

Cc1ccc(/C(C#N)=C2C=C/C(=N/O)C(Cl)=C\2Cl)cc1
inactive: [1] 0.953 | [2] 0.961 | [3] 0.965 | [4] 0.983 | [5] 0.963 | [6] 0.959 | [7] 0.975 | [9] 1 | [10] 1.01 | [11] 1 | [12] 0.865 | [13] 0.999 | [14] 0.825 | [16] 0.973 | [17] 0.991 | [18] 0.984 | [19] 0.721 | [20] 0.962 | [21] 0.885 | [22] 0.98 | [24] 0.949 | [25] 0.952 | [26] 0.681 | [27] 0.929
active: [8] 0.631 | [15] 0.816 | [23] 0.877

Cc1ccc(S(=O)(=O)/C(C#N)=N\O)cc1
inactive: [1] 0.989 | [2] 0.999 | [3] 1.01 | [4] 1.01 | [5] 1.02 | [6] 0.985 | [7] 0.997 | S. cerevisiae deletion strains, locus YGR229C, strain SMI1, stronger effect = lower value 0.988 | [8] 0.948 | [9] 0.979 | S. cerevisiae deletion strains, locus YJL187C, strain SWE1, stronger effect = lower value 0.987 | [10] 0.977 | [11] 1.03 | [12] 0.98 | [13] 0.997 | [14] 1.04 | [15] 0.984 | [16] 1.02 | [17] 1 | [18] 0.932 | [19] 1.12 | [20] 0.989 | [21] 0.977 | [22] 0.993 | [23] 0.998 | [24] 1.11 | [25] 1.02 | [26] 0.906 | [27] 0.971

C/C=C(\C)C(=O)OC1[C@@H]2C=C3C4CC(=O)O[C@@H](c5ccoc5)[C@]4(C)CCC3[C@@](C)(C2=O)[C@@H](C(O)C(=O)OC)C1(C)C (some centres undefined)
inactive: S. cerevisiae deletion strains, locus YBR021W, strain FUR4, stronger effect = lower value 1 | [2] 0.997 | S. cerevisiae deletion strains, locus YCL029C, strain bik1, stronger effect = lower value 1.01 | S. cerevisiae deletion strains, locus YDL035C, strain GPR1, stronger effect = lower value 0.994 | S. cerevisiae deletion strains, locus YDL074C, strain BRE1, stronger effect = lower value 1.03 | [4] 1.01 | S. cerevisiae deletion strains, locus YDL134C, strain PPH21, stronger effect = lower value 1.01 | S. cerevisiae deletion strains, locus YDL185W, strain tfp1, stronger effect = lower value 1.02 | S. cerevisiae deletion strains, locus YDL192W, strain arf1, stronger effect = lower value 1.01 | S. cerevisiae deletion strains, locus YDR101C, strain arx1, stronger effect = lower value 1.01 | S. cerevisiae deletion strains, locus YDR162C, strain NBP2, stronger effect = lower value 1.01 | S. cerevisiae deletion strains, locus YDR318W, strain mcm21, stronger effect = lower value 1.02 | S. cerevisiae deletion strains, locus YDR388W, stronger effect = lower value 1.02 | S. cerevisiae deletion strains, locus YDR502C, strain sam2, stronger effect = lower value 1.03 | S. cerevisiae deletion strains, locus YER110C, stronger effect = lower value 1.01 | S. cerevisiae deletion strains, locus YER155C, strain BEM2, stronger effect = lower value 1 | S. cerevisiae deletion strains, locus YER167W, strain BCK2, stronger effect = lower value 0.994 | S. cerevisiae deletion strains, locus YGL078C, strain dbp3, stronger effect = lower value 1.03 | S. cerevisiae deletion strains, locus YGL086W, strain mad1, stronger effect = lower value 1.01 | S. cerevisiae deletion strains, locus YGL248W, strain PDE1, stronger effect = lower value 1 | S. cerevisiae deletion strains, locus YGR135W, strain pre9, stronger effect = lower value 1.03 | S. cerevisiae deletion strains, locus YGR252W, strain gcn5, stronger effect = lower value 1.02 | S. cerevisiae deletion strains, locus YHR079C, strain IRE1 (second series), stronger effect = lower value 1.03 | S. cerevisiae deletion strains, locus YHR094C, strain hxt1, stronger effect = lower value 1.03 | S. cerevisiae deletion strains, locus YHR129C, strain ARP1, stronger effect = lower value 1 | S. cerevisiae deletion strains, locus YHR200W, strain rpn10, stronger effect = lower value 1.02 | S. cerevisiae deletion strains, locus YIL066C, strain RNR3, stronger effect = lower value 0.997 | S. cerevisiae deletion strains, locus YIL073C, strain SPO22, stronger effect = lower value 1.05 | S. cerevisiae deletion strains, locus YIL125W, strain kgd1, stronger effect = lower value 1.01 | S. cerevisiae deletion strains, locus YIR030C, strain dcg1, stronger effect = lower value 1.02 | S. cerevisiae deletion strains, locus YJL095W, strain BCK1, stronger effect = lower value 1.03 | S. cerevisiae deletion strains, locus YJL134W, strain LCB3, stronger effect = lower value 1.01 | S. cerevisiae deletion strains, locus YJL168C, strain set2, stronger effect = lower value 1.02 | S. cerevisiae deletion strains, locus YJL187C, strain SWE1 (second series), stronger effect = lower value 1.02 | [10] 0.983 | [11] 1.02 | S. cerevisiae deletion strains, locus YKL009W, strain mrt4, stronger effect = lower value 1 | S. cerevisiae deletion strains, locus YKL068W, stronger effect = lower value 1.01 | S. cerevisiae deletion strains, locus YKL085W, strain MDH1 (second series), stronger effect = lower value 0.996 | S. cerevisiae deletion strains, locus YKL085W, strain MDH1, stronger effect = lower value 0.996 | S. cerevisiae deletion strains, locus YKL190W, strain CNB1, stronger effect = lower value 1 | S. cerevisiae deletion strains, locus YKR001C, strain vps1, stronger effect = lower value 1.03 | [12] 1 | S. cerevisiae deletion strains, locus YLR058C, strain SHM2, stronger effect = lower value 1 | S. cerevisiae deletion strains, locus YLR102C, strain apc9, stronger effect = lower value 1.01 | [15] 0.97 | S. cerevisiae deletion strains, locus YLR268W, strain sec22, stronger effect = lower value 1.02 | S. cerevisiae deletion strains, locus YLR342W, strain FKS1 (second series), stronger effect = lower value 0.998 | S. cerevisiae deletion strains, locus YLR371W, strain rom2, stronger effect = lower value 1.02 | S. cerevisiae deletion strains, locus YLR418C, strain cdc73, stronger effect = lower value 1.05 | S. cerevisiae deletion strains, locus YML016C, strain PPZ1, stronger effect = lower value 0.999 | S. cerevisiae deletion strains, locus YML032C, strain rad52, stronger effect = lower value 1.02 | S. cerevisiae deletion strains, locus YML124C, strain tub3, stronger effect = lower value 1.01 | S. cerevisiae deletion strains, locus YMR078C, strain ctf18, stronger effect = lower value 1.01 | S. cerevisiae deletion strains, locus YMR223W, strain ubp8, stronger effect = lower value 1.02 | [19] 0.998 | S. cerevisiae deletion strains, locus YNL067W, strain RPL9B, stronger effect = lower value 1.02 | S. cerevisiae deletion strains, locus YNL128W, strain TEP1, stronger effect = lower value 1 | S. cerevisiae deletion strains, locus YNL233W, strain BNI4, stronger effect = lower value 1.05 | S. cerevisiae deletion strains, locus YNL250W, strain rad50, stronger effect = lower value 1.01 | S. cerevisiae deletion strains, locus YNL271C, strain bni1, stronger effect = lower value 1.02 | S. cerevisiae deletion strains, locus YNL298W, strain CLA4, stronger effect = lower value 1.01 | S. cerevisiae deletion strains, locus YNL307C, strain MCK1, stronger effect = lower value 1.01 | S. cerevisiae deletion strains, locus YNR052C, strain pop2, stronger effect = lower value 1.03 | S. cerevisiae deletion strains, locus YOL006C, strain TOP1, stronger effect = lower value 0.976 | S. cerevisiae deletion strains, locus YOL012C, strain htz1 1.07 | S. cerevisiae deletion strains, locus YOL147C, strain pex11, stronger effect = lower value 1.01 | S. cerevisiae deletion strains, locus YOR061W, strain CKA2, stronger effect = lower value 1 | S. cerevisiae deletion strains, locus YOR069W, strain VPS5, stronger effect = lower value 1 | S. cerevisiae deletion strains, locus YOR136W, strain idh2, stronger effect = lower value 1.01 | S. cerevisiae deletion strains, locus YOR144C, strain elg1, stronger effect = lower value 1.01 | S. cerevisiae deletion strains, locus YOR184W, strain ser1, stronger effect = lower value 1 | S. cerevisiae deletion strains, locus YOR316C, strain cot1, stronger effect = lower value 1.01 | S. cerevisiae deletion strains, locus YPR119W, strain clb2, stronger effect = lower value 1.02 | S. cerevisiae deletion strains, locus YPR141C, strain kar3, stronger effect = lower value 1.02 | S. cerevisiae deletion strains, locus YPR163C, strain tif3, stronger effect = lower value 1.01 | S. cerevisiae deletion strains, locus YPR167C, strain met16, stronger effect = lower value 1.02 | S. cerevisiae deletion strains, strain wtn01, stronger effect = lower value 0.994
